Records with an inconclusive call do not appear. A call without a number means that no potency is given here. The source made the active and inactive calls. Calls follow the shape of the dose curve; as a rule, active = well fitted cell-killing curve with a large enough effect; inconclusive = small, poorly fitted or top-dose-only effect; inactive = flat fitted curve, though single readings scatter.
Assay: qHTS of pediatric cancer cell lines to identify multiple opportunities for drug repurposing: Primary screen for TC32 cells (AID 1347089); also: nearly all actives have a fitted effect of over 60% in size
Details: TC32 Ewing sarcoma viability, CellTiter-Glo luminescence, 48 h; series mostly up to 45.8 µM
Summary of the method: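 Luminescent ATP read-out (CellTiter-Glo) of metabolically active TC32 cells after 48 h exposure. Concentration-response curves came from 11-point (MIPE, 0.78 nM–46 µM) or 8-point (NPC, 0.59 nM–46 µM) primary titrations; follow-up used 11 points.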
In the case of CCN(CC)CCNC(=O)COc1ccc(Cl)cc1, the Potency was “inactive”. In the case of Cc1onc(-c2c(Cl)cccc2Cl)c1C(=O)N[C@@H]1C(=O)N2[C@@H]1SC(C)(C)[C@@H]2C(=O)O, the Potency was “inactive”. For CC(C)(C)NC(=O)[C@@H]1CN(Cc2cccnc2)CCN1C[C@@H](O)C[C@@H](Cc1ccccc1)C(=O)N[C@H]1c2ccccc2C[C@H]1O, the Potency was “inactive”. With C=CCc1ccc(O)c(OC)c1 the Potency was “inactive”. With NCCc1ccn[nH]1 the Potency was “inactive”. With OC[C@H]1O[C@H](O[C@]2(CCl)O[C@H](CCl)[C@@H](O)[C@@H]2O)[C@H](O)[C@@H](O)[C@H]1Cl the Potency was “inactive”. With COc1c2occc2c(OC)c2c(=O)cc(C)oc12 the Potency was “inactive”. In the case of COc1cc2c(cc1OC)[C@@H]1CC(=O)[C@@H](CC(C)C)CN1CC2, the Potency was “inactive”. For C[C@H](CCC(=O)O)[C@H]1CC[C@H]2[C@@H]3C(=O)C[C@@H]4CC(=O)CC[C@]4(C)[C@H]3CC(=O)[C@]12C, the Potency was “inactive”. With C[C@@H]1C[C@H]2[C@@H]3CCC4=CC(=O)C=C[C@]4(C)[C@@]3(F)[C@@H](O)C[C@]2(C)[C@H]1C(=O)CO the Potency was “inactive”. With CN(C)CC/C=C1/c2ccccc2COc2ccc(CC(=O)O)cc21 the Potency was “inactive”. With C/C=C/c1ccc(OC)cc1 the Potency was “inactive”. In the case of CN=C(NC#N)Nc1ccc(C2=NNC(=O)CC2C)cc1 (configuration not stated), the Potency was “inactive”. With CCC(C(=O)OCCN(CC)CC)c1ccccc1 (configuration not stated) the Potency was “inactive”. With CC(=O)Oc1ccc(C(=C2CCCCC2)c2ccc(OC(C)=O)cc2)cc1 the Potency was “inactive”. For O=C(Nc1ccc(Cl)c(Cl)c1)C1CC1, the Potency was “inactive”. With CCC(=O)c1c(O)cc(O)cc1O the Potency was “inactive”. With Cc1cccn2c(=O)c(-c3nnn[nH]3)cnc12 the Potency was “inactive”. In the case of CC1(C)O[C@@H]2C[C@H]3[C@@H]4C[C@H](F)C5=CC(=O)CC[C@]5(C)[C@H]4[C@@H](O)C[C@]3(C)[C@]2(C(=O)CO)O1, the Potency was “inactive”. With C[C@]12CC[C@H]3[C@@H](CCC4=CC(=O)CC[C@@]43C)[C@@H]1CC[C@@H]2C(=O)CO the Potency was “inactive”. With Cc1c(C(N)=O)cc([N+](=O)[O-])cc1[N+](=O)[O-] the Potency was “inactive”. With Cc1c(C(C)C)c(=O)n(-c2ccccc2)n1C the Potency was “inactive”. With CC(=O)OCC(=O)[C@@]1(O)[C@H](C)C[C@H]2[C@@H]3CCC4=CC(=O)C=C[C@]4(C)[C@@]3(F)[C@@H](O)C[C@@]21C the Potency was “inactive”. In the case of OCc1ccccc1O, the Potency was “inactive”. With CCN1CCCC1=O the Potency was “inactive”. In the case of OC[C@H]1O[C@@H](n2cnc3c(=S)nc[nH]c32)[C@H](O)[C@@H]1O, the Potency was 1670 nM (active). With CCOC(=O)c1cccc(N)c1 the Potency was “inactive”. In the case of CC(=O)[C@H]1CC[C@H]2[C@@H]3C[C@H](C)C4=CC(=O)CC[C@]4(C)[C@H]3[C@@H](O)C[C@]12C, the Potency was “inactive”. With NCCCC[C@H](N[C@@H](CCc1ccccc1)C(=O)O)C(=O)N1CCC[C@H]1C(=O)O the Potency was “inactive”. In the case of Cc1cc(O)c(C(C)C)cc1Cl, the Potency was “inactive”. With COc1cc(/C=C/C(=O)O[C@H]2CC[C@]34C[C@]35CC[C@]3(C)[C@@H]([C@H](C)CCC=C(C)C)CC[C@@]3(C)[C@@H]5CC[C@H]4C2(C)C)ccc1O the Potency was “inactive”. For CC1(C)O[C@@H]2C[C@H]3[C@@H]4CCC5=CC(=O)CC[C@]5(C)[C@@]4(F)[C@@H](O)C[C@]3(C)[C@]2(C(=O)CCl)O1, the Potency was “inactive”. For Nc1ccc(C(=O)O)cc1, the Potency was “inactive”. In the case of CN1CCN(C(c2ccccc2)c2ccccc2)CC1, the Potency was “inactive”. With CC1(C)O[C@@H]2C[C@H]3[C@@H]4C[C@H](F)C5=CC(=O)C=C[C@]5(C)[C@H]4[C@@H](O)C[C@]3(C)[C@]2(C(=O)CO)O1 the Potency was “inactive”. For Nc1nc2ncc(CNc3ccc(C(=O)N[C@@H](CCC(=O)O)C(=O)O)cc3)nc2c(=O)[nH]1, the Potency was “inactive”.

Assay: qHTS of pediatric cancer cell lines to identify multiple opportunities for drug repurposing: Primary screen for DAOY cells (AID 1347090); also: nearly all actives have a fitted effect of over 55% in size
Details: DAOY medulloblastoma viability, CellTiter-Glo luminescence, 48 h; series mostly up to 46 µM
Summary of the method: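 Cell viability, CellTiter-Glo luminescence; 500-1,000 cells/well, 8- or 11-point titration, 48 h compound exposure at 37 degrees C, 5% CO2. Controls: DMSO neutral, bortezomib 2.3 µM final as positive.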
For CCN(CC)CCNC(=O)COc1ccc(Cl)cc1, the Potency was “inactive”. In the case of Cc1onc(-c2c(Cl)cccc2Cl)c1C(=O)N[C@@H]1C(=O)N2[C@@H]1SC(C)(C)[C@@H]2C(=O)O, the Potency was “inactive”. For CC(C)(C)NC(=O)[C@@H]1CN(Cc2cccnc2)CCN1C[C@@H](O)C[C@@H](Cc1ccccc1)C(=O)N[C@H]1c2ccccc2C[C@H]1O, the Potency was “inactive”. For C=CCc1ccc(O)c(OC)c1, the Potency was “inactive”. In the case of NCCc1ccn[nH]1, the Potency was “inactive”. In the case of OC[C@H]1O[C@H](O[C@]2(CCl)O[C@H](CCl)[C@@H](O)[C@@H]2O)[C@H](O)[C@@H](O)[C@H]1Cl, the Potency was “inactive”. In the case of COc1c2occc2c(OC)c2c(=O)cc(C)oc12, the Potency was “inactive”. With COc1cc2c(cc1OC)[C@@H]1CC(=O)[C@@H](CC(C)C)CN1CC2 the Potency was “inactive”. With C[C@H](CCC(=O)O)[C@H]1CC[C@H]2[C@@H]3C(=O)C[C@@H]4CC(=O)CC[C@]4(C)[C@H]3CC(=O)[C@]12C the Potency was “inactive”. In the case of C[C@@H]1C[C@H]2[C@@H]3CCC4=CC(=O)C=C[C@]4(C)[C@@]3(F)[C@@H](O)C[C@]2(C)[C@H]1C(=O)CO, the Potency was “inactive”. In the case of CN(C)CC/C=C1/c2ccccc2COc2ccc(CC(=O)O)cc21, the Potency was “inactive”. In the case of C/C=C/c1ccc(OC)cc1, the Potency was “inactive”. With CN=C(NC#N)Nc1ccc(C2=NNC(=O)CC2C)cc1 (configuration not stated) the Potency was “inactive”. With CCC(C(=O)OCCN(CC)CC)c1ccccc1 (configuration not stated) the Potency was “inactive”. With CC(=O)Oc1ccc(C(=C2CCCCC2)c2ccc(OC(C)=O)cc2)cc1 the Potency was “inactive”. With O=C(Nc1ccc(Cl)c(Cl)c1)C1CC1 the Potency was “inactive”. For CCC(=O)c1c(O)cc(O)cc1O, the Potency was “inactive”. In the case of Cc1cccn2c(=O)c(-c3nnn[nH]3)cnc12, the Potency was “inactive”. For CC1(C)O[C@@H]2C[C@H]3[C@@H]4C[C@H](F)C5=CC(=O)CC[C@]5(C)[C@H]4[C@@H](O)C[C@]3(C)[C@]2(C(=O)CO)O1, the Potency was “inactive”. In the case of C[C@]12CC[C@H]3[C@@H](CCC4=CC(=O)CC[C@@]43C)[C@@H]1CC[C@@H]2C(=O)CO, the Potency was “inactive”. In the case of Cc1c(C(N)=O)cc([N+](=O)[O-])cc1[N+](=O)[O-], the Potency was “inactive”. In the case of Cc1c(C(C)C)c(=O)n(-c2ccccc2)n1C, the Potency was “inactive”. For CC(=O)OCC(=O)[C@@]1(O)[C@H](C)C[C@H]2[C@@H]3CCC4=CC(=O)C=C[C@]4(C)[C@@]3(F)[C@@H](O)C[C@@]21C, the Potency was “inactive”. With OCc1ccccc1O the Potency was “inactive”. With CCN1CCCC1=O the Potency was “inactive”. In the case of OC[C@H]1O[C@@H](n2cnc3c(=S)nc[nH]c32)[C@H](O)[C@@H]1O, the Potency was 422 nM (active). In the case of CCOC(=O)c1cccc(N)c1, the Potency was “inactive”. In the case of CC(=O)[C@H]1CC[C@H]2[C@@H]3C[C@H](C)C4=CC(=O)CC[C@]4(C)[C@H]3[C@@H](O)C[C@]12C, the Potency was “inactive”. For NCCCC[C@H](N[C@@H](CCc1ccccc1)C(=O)O)C(=O)N1CCC[C@H]1C(=O)O, the Potency was “inactive”. With Cc1cc(O)c(C(C)C)cc1Cl the Potency was “inactive”. With COc1cc(/C=C/C(=O)O[C@H]2CC[C@]34C[C@]35CC[C@]3(C)[C@@H]([C@H](C)CCC=C(C)C)CC[C@@]3(C)[C@@H]5CC[C@H]4C2(C)C)ccc1O the Potency was “inactive”. For CC1(C)O[C@@H]2C[C@H]3[C@@H]4CCC5=CC(=O)CC[C@]5(C)[C@@]4(F)[C@@H](O)C[C@]3(C)[C@]2(C(=O)CCl)O1, the Potency was “inactive”. With Nc1ccc(C(=O)O)cc1 the Potency was “inactive”. In the case of CN1CCN(C(c2ccccc2)c2ccccc2)CC1, the Potency was “inactive”. In the case of CC1(C)O[C@@H]2C[C@H]3[C@@H]4C[C@H](F)C5=CC(=O)C=C[C@]5(C)[C@H]4[C@@H](O)C[C@]3(C)[C@]2(C(=O)CO)O1, the Potency was “inactive”. For Nc1nc2ncc(CNc3ccc(C(=O)N[C@@H](CCC(=O)O)C(=O)O)cc3)nc2c(=O)[nH]1, the Potency was “inactive”.

— PubChem BioAssay (NCATS)
Potency is read from the fitted curve at half-maximal effect.
